Of roughly 7,900 targets only a part is listed; those with a hit were picked by preference. About 0.6% of all pairs of compound and target were hits. A number with no mark means an inactive call.

Chain of UniProt O00458 (O00458 whole entry, looked up): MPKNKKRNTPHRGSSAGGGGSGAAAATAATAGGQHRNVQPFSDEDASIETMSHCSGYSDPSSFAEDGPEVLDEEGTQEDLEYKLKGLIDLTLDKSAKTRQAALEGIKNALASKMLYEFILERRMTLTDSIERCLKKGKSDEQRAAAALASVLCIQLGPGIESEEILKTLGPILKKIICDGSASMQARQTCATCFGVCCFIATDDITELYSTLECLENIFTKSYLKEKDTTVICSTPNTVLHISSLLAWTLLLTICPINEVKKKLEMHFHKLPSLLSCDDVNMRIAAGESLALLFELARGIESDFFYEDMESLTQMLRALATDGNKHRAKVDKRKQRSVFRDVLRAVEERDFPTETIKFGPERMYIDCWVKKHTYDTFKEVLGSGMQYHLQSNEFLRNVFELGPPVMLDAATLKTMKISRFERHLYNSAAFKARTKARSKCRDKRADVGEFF
Chain of UniProt Q53T59 (Q53T59 whole entry, looked up): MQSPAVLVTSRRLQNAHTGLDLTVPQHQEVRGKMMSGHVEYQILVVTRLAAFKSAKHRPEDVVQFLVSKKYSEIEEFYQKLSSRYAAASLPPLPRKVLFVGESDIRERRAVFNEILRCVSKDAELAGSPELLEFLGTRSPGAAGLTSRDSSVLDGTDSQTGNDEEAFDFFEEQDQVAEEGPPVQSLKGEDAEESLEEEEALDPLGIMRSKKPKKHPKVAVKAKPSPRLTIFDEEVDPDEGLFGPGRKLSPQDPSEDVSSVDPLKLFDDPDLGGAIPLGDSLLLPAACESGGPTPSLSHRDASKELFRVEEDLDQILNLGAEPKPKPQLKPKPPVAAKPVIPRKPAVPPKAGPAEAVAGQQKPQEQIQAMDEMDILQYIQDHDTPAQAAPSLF
Chain of UniProt Q8WUI4 (Q8WUI4 whole entry, looked up): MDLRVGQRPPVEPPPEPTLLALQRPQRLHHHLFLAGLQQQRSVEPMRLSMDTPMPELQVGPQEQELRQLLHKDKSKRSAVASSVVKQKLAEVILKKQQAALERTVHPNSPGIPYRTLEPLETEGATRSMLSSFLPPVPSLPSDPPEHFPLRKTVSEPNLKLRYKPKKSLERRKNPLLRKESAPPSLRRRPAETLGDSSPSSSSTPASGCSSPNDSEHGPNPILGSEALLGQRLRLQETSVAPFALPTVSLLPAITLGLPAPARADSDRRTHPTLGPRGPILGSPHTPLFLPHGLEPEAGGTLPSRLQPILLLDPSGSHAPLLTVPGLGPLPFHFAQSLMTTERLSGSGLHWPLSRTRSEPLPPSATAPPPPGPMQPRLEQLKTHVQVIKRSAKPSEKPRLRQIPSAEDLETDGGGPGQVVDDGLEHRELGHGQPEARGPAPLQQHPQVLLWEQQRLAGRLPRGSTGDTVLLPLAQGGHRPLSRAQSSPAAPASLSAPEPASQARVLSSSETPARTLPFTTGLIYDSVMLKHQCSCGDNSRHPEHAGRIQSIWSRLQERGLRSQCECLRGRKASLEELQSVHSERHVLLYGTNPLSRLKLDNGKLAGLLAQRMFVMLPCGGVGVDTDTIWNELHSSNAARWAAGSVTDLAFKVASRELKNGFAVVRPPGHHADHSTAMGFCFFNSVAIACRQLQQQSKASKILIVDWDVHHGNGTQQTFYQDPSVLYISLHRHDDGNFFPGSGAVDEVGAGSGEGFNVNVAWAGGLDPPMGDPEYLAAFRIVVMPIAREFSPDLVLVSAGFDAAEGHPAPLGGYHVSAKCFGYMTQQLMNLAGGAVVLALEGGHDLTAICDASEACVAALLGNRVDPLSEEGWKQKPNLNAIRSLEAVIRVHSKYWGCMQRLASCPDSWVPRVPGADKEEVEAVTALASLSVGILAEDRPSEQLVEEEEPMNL
Chain of UniProt Q9BUJ2 (Q9BUJ2 whole entry, looked up): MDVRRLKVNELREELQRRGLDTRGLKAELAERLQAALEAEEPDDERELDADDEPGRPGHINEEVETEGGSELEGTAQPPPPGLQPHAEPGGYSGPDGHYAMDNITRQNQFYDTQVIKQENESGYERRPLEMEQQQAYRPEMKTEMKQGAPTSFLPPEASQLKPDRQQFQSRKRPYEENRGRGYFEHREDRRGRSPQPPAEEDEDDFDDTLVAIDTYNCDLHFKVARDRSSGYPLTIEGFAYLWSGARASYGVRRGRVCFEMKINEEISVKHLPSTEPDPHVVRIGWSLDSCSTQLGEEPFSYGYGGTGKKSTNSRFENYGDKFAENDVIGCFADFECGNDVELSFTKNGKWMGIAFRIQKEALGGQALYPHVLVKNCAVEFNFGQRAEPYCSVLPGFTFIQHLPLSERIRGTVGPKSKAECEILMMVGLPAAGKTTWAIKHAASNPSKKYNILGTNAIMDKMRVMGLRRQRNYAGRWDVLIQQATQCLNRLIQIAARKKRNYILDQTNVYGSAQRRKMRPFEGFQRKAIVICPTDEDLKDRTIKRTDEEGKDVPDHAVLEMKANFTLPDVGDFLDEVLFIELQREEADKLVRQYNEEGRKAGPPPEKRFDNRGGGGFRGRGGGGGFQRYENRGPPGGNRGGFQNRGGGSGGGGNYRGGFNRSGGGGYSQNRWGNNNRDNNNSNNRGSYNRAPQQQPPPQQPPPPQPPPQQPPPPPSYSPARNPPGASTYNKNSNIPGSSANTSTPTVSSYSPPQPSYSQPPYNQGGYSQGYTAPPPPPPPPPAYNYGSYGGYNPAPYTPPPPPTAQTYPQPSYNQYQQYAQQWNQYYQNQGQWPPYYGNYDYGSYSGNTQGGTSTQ
Chain of UniProt P06865 (P06865 whole entry, looked up): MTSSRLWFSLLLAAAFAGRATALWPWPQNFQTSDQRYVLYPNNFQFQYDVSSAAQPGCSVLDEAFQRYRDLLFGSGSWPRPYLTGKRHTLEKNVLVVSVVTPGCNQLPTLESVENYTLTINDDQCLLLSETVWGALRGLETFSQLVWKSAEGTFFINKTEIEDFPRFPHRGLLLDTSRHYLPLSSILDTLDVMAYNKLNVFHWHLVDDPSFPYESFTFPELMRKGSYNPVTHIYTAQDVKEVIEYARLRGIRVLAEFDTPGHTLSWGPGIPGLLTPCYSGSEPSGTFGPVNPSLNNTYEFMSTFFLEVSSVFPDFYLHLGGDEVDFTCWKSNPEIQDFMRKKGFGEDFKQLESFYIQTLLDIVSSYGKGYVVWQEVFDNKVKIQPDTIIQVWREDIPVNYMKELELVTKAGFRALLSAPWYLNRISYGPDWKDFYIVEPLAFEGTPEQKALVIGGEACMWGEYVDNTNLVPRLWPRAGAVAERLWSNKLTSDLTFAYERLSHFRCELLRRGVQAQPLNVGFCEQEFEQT
Chain of UniProt P16278 (P16278 whole entry, looked up): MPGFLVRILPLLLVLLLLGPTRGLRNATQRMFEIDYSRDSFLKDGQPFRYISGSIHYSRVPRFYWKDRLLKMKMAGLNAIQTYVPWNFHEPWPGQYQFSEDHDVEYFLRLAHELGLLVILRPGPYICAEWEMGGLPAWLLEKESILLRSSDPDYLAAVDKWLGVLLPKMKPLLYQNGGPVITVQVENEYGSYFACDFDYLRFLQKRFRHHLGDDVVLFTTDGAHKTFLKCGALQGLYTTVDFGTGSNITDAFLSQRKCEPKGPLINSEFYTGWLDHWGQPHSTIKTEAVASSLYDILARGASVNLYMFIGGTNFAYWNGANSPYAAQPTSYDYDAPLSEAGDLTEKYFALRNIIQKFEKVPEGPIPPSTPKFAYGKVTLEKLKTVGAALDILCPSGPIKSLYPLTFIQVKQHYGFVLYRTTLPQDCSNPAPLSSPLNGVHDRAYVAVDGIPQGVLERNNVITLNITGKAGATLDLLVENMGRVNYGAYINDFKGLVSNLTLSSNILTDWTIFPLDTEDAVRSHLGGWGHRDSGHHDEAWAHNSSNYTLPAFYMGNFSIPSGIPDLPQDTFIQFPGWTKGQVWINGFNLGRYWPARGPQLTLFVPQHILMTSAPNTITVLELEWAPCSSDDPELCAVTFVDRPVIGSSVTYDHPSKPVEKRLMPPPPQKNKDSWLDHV
Chain of UniProt Q9Y613 (Q9Y613 whole entry, looked up): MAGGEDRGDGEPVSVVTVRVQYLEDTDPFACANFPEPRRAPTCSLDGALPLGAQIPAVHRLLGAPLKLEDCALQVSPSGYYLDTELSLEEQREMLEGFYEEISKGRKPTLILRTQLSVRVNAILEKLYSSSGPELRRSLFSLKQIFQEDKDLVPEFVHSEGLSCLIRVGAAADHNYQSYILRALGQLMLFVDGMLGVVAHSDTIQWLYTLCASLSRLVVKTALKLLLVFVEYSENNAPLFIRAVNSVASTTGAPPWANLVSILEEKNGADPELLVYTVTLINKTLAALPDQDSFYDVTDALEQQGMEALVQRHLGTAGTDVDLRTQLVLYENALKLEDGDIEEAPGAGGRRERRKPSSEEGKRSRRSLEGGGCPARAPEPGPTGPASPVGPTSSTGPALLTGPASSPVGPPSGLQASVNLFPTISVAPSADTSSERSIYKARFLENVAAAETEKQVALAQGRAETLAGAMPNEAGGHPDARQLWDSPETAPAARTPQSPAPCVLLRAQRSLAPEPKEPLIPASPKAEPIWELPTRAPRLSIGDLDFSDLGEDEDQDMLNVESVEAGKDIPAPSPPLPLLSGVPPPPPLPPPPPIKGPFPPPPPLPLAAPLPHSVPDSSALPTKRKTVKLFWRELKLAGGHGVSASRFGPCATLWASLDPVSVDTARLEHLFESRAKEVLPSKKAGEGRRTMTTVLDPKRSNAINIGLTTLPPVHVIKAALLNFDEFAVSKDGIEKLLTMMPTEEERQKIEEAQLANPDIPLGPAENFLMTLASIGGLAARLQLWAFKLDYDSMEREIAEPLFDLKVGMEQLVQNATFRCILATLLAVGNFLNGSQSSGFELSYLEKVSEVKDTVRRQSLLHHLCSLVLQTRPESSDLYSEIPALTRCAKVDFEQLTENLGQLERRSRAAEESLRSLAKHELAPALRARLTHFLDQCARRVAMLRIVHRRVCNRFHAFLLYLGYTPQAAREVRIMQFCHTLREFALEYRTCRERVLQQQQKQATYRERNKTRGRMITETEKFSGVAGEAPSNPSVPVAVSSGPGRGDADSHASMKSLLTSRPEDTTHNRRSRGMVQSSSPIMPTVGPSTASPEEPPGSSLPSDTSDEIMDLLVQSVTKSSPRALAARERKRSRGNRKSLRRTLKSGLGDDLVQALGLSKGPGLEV

Compound in the assay: CN1CCN(c2nc(C3=C(c4c[nH]c5ccccc45)C(=O)NC3=O)c3ccccc3n2)CC1 [sotrastaurin]
The assay is described as follows: log2 fold change, soluble protein after heating vs DMSO (PISA); higher = thermal stabilisation; K562 cells, 10 uM, 30 min; active = over 0.2 and 3.5 SD of the protein, either way, in both replicates (recomputed). The procedure, abridged: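 K562 cells at 2×10^6 cells/mL were treated with 10 μM compound for 30 min. Aliquots were heated for 3 min across 48°C-58°C, pooled, and extracted in PBS with 0.5% NP-40 at 4°C; soluble protein was the supernatant after 21,000xg for 90 min. Soluble protein was quantified by TMTpro 16plex LC-MS/MS with channel sums equalised, and reported as log2 fold change in thermal stability against DMSO controls, with values from duplicates.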
Regarding FHOD1 (UniProt Q9Y613), the log2 fold change is -0.112.

For GLB1 (UniProt P16278), the log2 fold change was 0.059.

Take HDGFL2 (UniProt Q7Z4V5): the log2 fold change is 0.119.

FYB1 isoform 3 (UniProt O15117): the log2 fold change is -0.101.

In the case of HEXA (UniProt P06865), the log2 fold change was 0.098.

Regarding GLUL (UniProt P15104), the log2 fold change is -0.058.

On to HS1BP3 (UniProt Q53T59), for which the log2 fold change was -0.078.

On to ICMT (UniProt O60725), for which the log2 fold change is 0.025.

Consider HNRNPH2 (UniProt P55795), for which the log2 fold change is -0.081.

Turning to GGA2 (UniProt Q9UJY4), the log2 fold change is 0.053.

Regarding GBA2 (UniProt Q9HCG7), the log2 fold change is -0.026.

Regarding HK2 (UniProt P52789), the log2 fold change is -0.075.

For GMEB2 (UniProt Q9UKD1), the log2 fold change is -0.019.

Turning to IFRD1 (UniProt O00458), the log2 fold change is 0.242.

Regarding GAK (UniProt O14976), the log2 fold change was -0.066.

In the case of HDAC7 isoform 5 (UniProt Q8WUI4), the log2 fold change is -0.048.

In the case of HNRNPUL1 (UniProt Q9BUJ2), the log2 fold change is 0.039.

For the target HSD17B12 (UniProt Q53GQ0), the log2 fold change was 0.151.

As to GBF1 (UniProt Q92538), the log2 fold change is -0.103.

As for HSPA8 (UniProt E9PN89), the log2 fold change is 0.105.

For the target GOLGB1 isoform 2 (UniProt Q14789), the log2 fold change was -0.121.

GLRX3 (UniProt O76003): the log2 fold change is -0.066.

In the case of HMGN1 (UniProt P05114), the log2 fold change was 0.068.
